Screens (PubChem BioAssay)
Wee1 stabilizer: inhibitors of human Wee1 degradation | actives 1.2% (n = 220,000) | AID 1321 | reporter increase, % at 5 µM | HeLa Luc-Wee1K328M stability, luciferase luminescence; 100% = proteasome inhibitor MG132 effect | P30291;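 active means activation above the mean of all tested compounds plus 3 SD, set per screening run, cut at about 8.8% in these data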;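 further: cells exposed to compound for 20 h before luminescence read; 0% = DMSO alone and 100% = MG132 at 30 µM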
Target sequence (P30291 whole entry K328M): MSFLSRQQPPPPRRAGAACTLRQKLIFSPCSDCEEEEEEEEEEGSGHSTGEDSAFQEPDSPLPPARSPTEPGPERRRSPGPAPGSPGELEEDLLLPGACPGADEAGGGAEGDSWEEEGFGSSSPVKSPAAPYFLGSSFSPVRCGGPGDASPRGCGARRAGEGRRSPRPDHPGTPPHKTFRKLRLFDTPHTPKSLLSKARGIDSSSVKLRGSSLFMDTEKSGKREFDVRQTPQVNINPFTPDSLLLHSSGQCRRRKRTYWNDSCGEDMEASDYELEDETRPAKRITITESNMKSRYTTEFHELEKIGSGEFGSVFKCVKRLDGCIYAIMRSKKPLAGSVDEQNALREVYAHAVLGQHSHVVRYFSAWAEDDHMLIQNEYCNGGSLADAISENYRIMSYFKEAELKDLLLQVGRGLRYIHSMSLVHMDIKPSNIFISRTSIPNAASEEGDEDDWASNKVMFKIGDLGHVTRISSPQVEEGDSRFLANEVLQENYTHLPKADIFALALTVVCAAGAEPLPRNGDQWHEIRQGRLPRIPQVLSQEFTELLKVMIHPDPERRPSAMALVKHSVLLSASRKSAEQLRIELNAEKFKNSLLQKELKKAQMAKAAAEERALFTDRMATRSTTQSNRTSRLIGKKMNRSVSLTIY
APP 5'UTR act: activates APP 5'UTR luciferase reporter; SH-SY5Y APP 5'UTR luciferase reporter, luminescence; zero percent = DMSO vehicle wells; activation, % at 2 µM; actives 1% (n = 190,000); AID 1276;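 active means activation above a set limit, based on mean plus 3 SD of controls, cut at about 140% in these data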
APP 5UTR inh: APP translation inhibition. SH-SY5Y APP 5'UTR-luciferase reporter, luminescence. inhibition, % at 2 µM. actives 0.82% (n = 190,000);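 active means inhibition above a set limit, derived from the sample mean plus 3 SD, cut at about 45% in these data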
NF-kB expr up: NF-kB expression increase, human neuronal cells | NF-kB reporter expression; hits give high values | fold change at 12.5 µM | actives 1.6% (n = 190,000); in the data active means fold change above about 3.3
Hsp70 act: Hsp70 transcriptional activation, primary screen; HeLa Hsp70 promoter luciferase reporter, luminescence; scaled: vehicle 0, proteasome-inhibitor control 100%; activation, % at 10 µM; actives 0.04% (n = 200,000);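 active means activation above the mean across all tested compounds plus 3 SD, cutoff set per campaign, cut at about 5.5% in these data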;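 further: 100% = MG132 at 30 µM as the positive control and 0% = DMSO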
STAT1 activator: increases IFN-gamma driven STAT1 reporter signal. AID 932. NIH 3T3 STAT1-luciferase reporter, luminescence; 100% = IFN-gamma alone, no compound. activation (% of control), % at 5.5 µM. actives 2.6% (n = 200,000);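 active means activation above the screen-wide mean activation plus 3 SD, cut at about 130% in these data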;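 further: raw ratio to IFN-gamma control signal so 100% means no change and 0% no light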
STAT1 activ conf: STAT1 activation, confirmation assay; shares compounds with STAT1 activator; NIH 3T3 STAT1-luciferase reporter, IFN-gamma potentiation, luminescence; 100% = IFN-gamma EC80 alone, no compound; activation (% of control), % at 5.7 µM; actives 97% (n = 1,200); AID 1262;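 active means activation above a set limit carried over from the earlier primary STAT1 screen, cut at about 140% in these data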;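 further: simple ratio to median IFN-gamma plus DMSO wells so 0% means no light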
NFkB act STAT1ct: counter-screen for STAT1 activators: NF-kappaB activation | shares compounds with STAT1 activator | HEK293T NF-kB luciferase reporter, TNF-alpha stimulated, luminescence; 100% = TNF-alpha with vehicle only | activation (% of control), % at 5.7 µM | actives 43% (n = 1,200) | AID 1306;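 active means activation above the mean of solvent-only control wells plus 3 SD, set per campaign, cut at about 130% in these data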;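 further: TNF-alpha given at a submaximal dose yielding about 80% of full reporter signal; values are well signal over median control so 100% means no change and 0% no light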
STAT3 act STAT1c: human STAT3 activation in STAT1 activator counter-screen; shares compounds with STAT1 activator; U3A cells STAT3-luciferase reporter, IL-6, luminescence; cells lack STAT1; 100 = IL-6 alone, no compound effect; activation (% of control), % at 5.7 µM; actives 46% (n = 1,200); AID 1316;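 active means activation above the solvent-only control well mean plus 3 SD, set per plate batch, cut at about 110% in these data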;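 further: 0% = no luminescence and 100% = median IL-6 plus DMSO wells; higher means more STAT3 reporter activation so hits are non-selective activators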
Active calls of the source: *; nt = not tested or not shown. Compounds with a hit are over-represented: about 4.8% of the library has one in this group of screens.

SMILES	Wee1 stabilizer	APP 5'UTR act	APP 5UTR inh	NF-kB expr up	Hsp70 act	STAT1 activator	others
CC/C(=N\NC(=O)c1ccncc1)C12CC3CC(CC(C3)C1)C2	0	-52	52*	1.1	0	109
N/C(=N\OC(=O)c1cccc2ccccc12)c1cccc([N+](=O)[O-])c1	2	18	-18	1.4	0	106
N/C(=N\OC(=O)c1cccc(F)c1)c1ccccc1	2	94	-94	2.4	0	166*	STAT1 activ conf=169*;NFkB act STAT1ct=123;STAT3 act STAT1c=114*
O=C(COc1ccc(CO)cc1)Nc1ccc(F)cc1	3	5	-5	1.6	0	102
Nc1nc(CSc2nc3ccccc3[nH]2)cs1	1	17	-17	1.5	0	112
COc1ccc(C(=O)c2oc3ccc(OC)cc3c2N)cc1	8	190*	-190	5.9*	0	151*	STAT1 activ conf=139*;NFkB act STAT1ct=148*;STAT3 act STAT1c=111*
O=C(Nc1ccc2c(c1)OCCO2)c1ccc(Br)s1	-1	198*	-198	11*	0	184*	STAT1 activ conf=255*;NFkB act STAT1ct=116;STAT3 act STAT1c=93
Cc1ccc(Nc2nc(-c3c(C)nc4ncccn34)cs2)cc1	2	-95	95*	2.2	0	92
O=C1OCC2=C1C(c1ccc(F)cc1)CC(=O)N2c1ccc(F)cc1 (centres undefined)	-1	-1	1	1	0	106
O=C(/C=C/c1ccccc1)NCCc1nc2ccccc2[nH]1	2	nt	nt	nt	nt	nt
C(#Cc1ccccc1)CN1CCN(c2ccccn2)CC1	5	0	0	1	-1	98
Cc1cccc(NC(=O)CN2C(=O)N/C(=C/c3cc(C)n(-c4cccnc4)c3C)C2=O)c1	-4	8	-8	1.1	0	103
O=C(NC1CC1)C1CCN(c2ccc(S(=O)(=O)N3CCOCC3)cc2Cl)CC1	0	22	-22	1.5	0	101
CC1CN(S(=O)(=O)c2cn(C)c(=O)n(C)c2=O)CC(C)O1 (centres undefined)	2	-11	11	1.1	0	107
C=CCOc1c(Br)cc(/C=C2/NC(=S)N(C(C)=O)C2=O)cc1OC	2	5	-5	1.1	0	106
O=C(O)c1ccc(O)c(O)c1	-3	nt	nt	nt	nt	nt
CC(=O)NCCn1c(SCc2cc(F)ccc2F)nc2ccccc2c1=O	-1	-6	6	0.9	0	98
CCO[C@@H]1OC(C(=O)N2CCOCC2)=C[C@H](C2CC2)[C@H]1CCCO	-2	7	-7	1	0	103
N/C(=N\OC(=O)c1ccccc1Cl)c1ccc(Cl)cc1	5	58	-58	3.7*	0	155*	STAT1 activ conf=193*;NFkB act STAT1ct=123;STAT3 act STAT1c=159*
CCOC(=O)Cc1cc(=O)n2[nH]c(-c3ccc(Cl)cc3)cc2n1	-1	6	-6	1.6	0	96
CC(=O)c1ccc(NC(=O)c2ccc(NC(=O)CCS(=O)(=O)c3cccs3)cc2)cc1	0	-10	10	1.1	0	157*	STAT1 activ conf=169*;NFkB act STAT1ct=121;STAT3 act STAT1c=113*
Cc1nnc(SCc2ccc(F)cc2)s1	2	39	-39	1.5	0	106
CC1=Nc2ccccc2/C1=C/c1c(N)n2c(S(=O)(=O)CC(C)C)nsc2nc1=O	-1	-8	8	1.2	0	95
O=C(CSc1nc(O)c(Cc2ccccc2)c(=O)[nH]1)Nc1ccccc1	3	17	-17	1	0	109
CCn1c(-c2sc(-c3ccccc3)nc2C)n[nH]c1=S	-1	-6	6	1.2	0	101
SMILES	Wee1 stabilizer	APP 5'UTR act	APP 5UTR inh	NF-kB expr up	Hsp70 act	STAT1 activator	others
Cc1cc(NC(=O)c2ccccc2)ncc1NC(=O)c1ccco1	3	114	-114	2.1	0	124
O=C(N/N=C/c1ccc(Br)cc1)c1ccc(Br)o1	-2	65	-65	3.5*	0	159*	STAT1 activ conf=190*;NFkB act STAT1ct=137*;STAT3 act STAT1c=113*
Cc1cc(C(F)(F)F)c(C#N)c(SCC(=O)Nc2nc3ccccc3s2)n1	-1	180*	-180	0.77	0	152*	STAT1 activ conf=261*;NFkB act STAT1ct=126;STAT3 act STAT1c=193*
O=C(CCn1c(=O)oc2ccccc21)NCCCN1CCN(c2ccc(F)cc2)CC1	0	-11	10	0.97	0	91
Cc1ccc(NC(=O)CSC2=NN3CCCC(=O)N=C3S2)c(C)c1	0	13	-13	3.3*	0	98
CCCc1cc(C(=O)NCc2ccc(OC)cc2)no1	5	14	-14	1.5	0	112
Nc1nc(-c2cccc(F)c2)cs1	1	18	-18	3.4*	0	114
COc1ccc(Cc2nnc(N/N=C/c3ccc(Br)cc3)[nH]c2=O)cc1OC	2	nt	nt	nt	nt	nt
O=c1c2c(nc3cc(-c4ccc(F)cc4)[nH]n13)CCCC2	4	168*	-168	3.4*	0	177*	STAT1 activ conf=240*;NFkB act STAT1ct=115;STAT3 act STAT1c=93
CCN(CCNC(=O)C1CCN(S(C)(=O)=O)CC1)c1ccccc1	-4	-9	9	1.1	0	105
CNCc1ccccc1OCc1ccc(F)cc1	4	4	-4	1	0	100
CCn1cnc2sc(-c3ccccc3)cc2c1=O	0	182*	-182	5.4*	0	158*	STAT1 activ conf=205*;NFkB act STAT1ct=130;STAT3 act STAT1c=109
CCOC(=O)c1cccc(NC(=O)Cn2c(CC(=O)N3CCCC3)nc3ccccc32)c1	3	9	-8	0.71	0	105
CCOC(=O)c1c(C)oc2c1c(C=NCc1ccccn1)c(O)c1ccccc12	6	-1	1	0.71	0	94
C/C(=N\NC(=O)c1cccs1)C(C)(C)C	1	89	-89	1.9	0	158*	STAT1 activ conf=117;NFkB act STAT1ct=110;STAT3 act STAT1c=113*
O=C(/C=C/c1cccc(F)c1)N1CCc2ccccc21	-2	200*	-200	0.98	0	199*	STAT1 activ conf=238*;NFkB act STAT1ct=117;STAT3 act STAT1c=99
O=C(NN/C(=N/S(=O)(=O)c1ccc(Cl)cc1)c1ccccc1)c1ccc(O)cc1	-2	129	-129	1.3	0	152*	STAT1 activ conf=154*;NFkB act STAT1ct=108;STAT3 act STAT1c=111*
O=C(Nc1ccc2oc(-c3ccccc3)nc2c1)C1CCCO1 (centres undefined)	1	147*	-147	3.6*	0	155*	STAT1 activ conf=182*;NFkB act STAT1ct=134*;STAT3 act STAT1c=102
OCCOCCNc1ncnc2c1cnn2-c1ccc(Cl)cc1	5	140*	-140	4.6*	0	157*	STAT1 activ conf=225*;NFkB act STAT1ct=133*;STAT3 act STAT1c=116*
CCc1ccc(C2=NN(C(C)=O)C(c3ccco3)C2)cc1 (centres undefined)	8	144*	-144	4.7*	0	160*	STAT1 activ conf=178*;NFkB act STAT1ct=133;STAT3 act STAT1c=123*
Clc1ccccc1OCc1nc(-c2ccc(Br)o2)no1	0	11	-12	2.8	0	123
Cc1cccc(NC(=O)CC23CC4CC(C2)CC(n2nnc(C)n2)(C4)C3)c1	-2	-7	7	0.79	-1	101
Cc1ccc(-n2c(C)cc(C(=O)CSc3nnnn3C)c2C)cc1	2	168*	-168	5.4*	0	162*	STAT1 activ conf=201*;NFkB act STAT1ct=130;STAT3 act STAT1c=114*
